In PubChem BioAssay (NCATS):
Results filed as inconclusive are left out. The source made the active and inactive calls. Unless noted, calls come from the whole dose curve; as a rule, active = well fitted curve in the direction sought with a large enough effect; inconclusive = small, poorly fitted or top-dose-only effect, or another doubt; inactive = no such curve, though single readings can be large; an effect the other way counts as inactive or inconclusive.

Tests used:
[1] = target: Glucocorticoid receptor (Homo sapiens) (UniProt P04150); test: GR-GFP Redistribution (AID 450;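 active = compounds whose dose series gives a full or clear partial fitted curve of increased nuclear translocation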; note: potency is the fitted concentration of half-maximal effect); conditions: U2OS GR-GFP nuclear translocation, laser cytometry, 2 h
Sequence of Glucocorticoid receptor (Homo sapiens) (P04150 whole entry, looked up, the tested form may be a part): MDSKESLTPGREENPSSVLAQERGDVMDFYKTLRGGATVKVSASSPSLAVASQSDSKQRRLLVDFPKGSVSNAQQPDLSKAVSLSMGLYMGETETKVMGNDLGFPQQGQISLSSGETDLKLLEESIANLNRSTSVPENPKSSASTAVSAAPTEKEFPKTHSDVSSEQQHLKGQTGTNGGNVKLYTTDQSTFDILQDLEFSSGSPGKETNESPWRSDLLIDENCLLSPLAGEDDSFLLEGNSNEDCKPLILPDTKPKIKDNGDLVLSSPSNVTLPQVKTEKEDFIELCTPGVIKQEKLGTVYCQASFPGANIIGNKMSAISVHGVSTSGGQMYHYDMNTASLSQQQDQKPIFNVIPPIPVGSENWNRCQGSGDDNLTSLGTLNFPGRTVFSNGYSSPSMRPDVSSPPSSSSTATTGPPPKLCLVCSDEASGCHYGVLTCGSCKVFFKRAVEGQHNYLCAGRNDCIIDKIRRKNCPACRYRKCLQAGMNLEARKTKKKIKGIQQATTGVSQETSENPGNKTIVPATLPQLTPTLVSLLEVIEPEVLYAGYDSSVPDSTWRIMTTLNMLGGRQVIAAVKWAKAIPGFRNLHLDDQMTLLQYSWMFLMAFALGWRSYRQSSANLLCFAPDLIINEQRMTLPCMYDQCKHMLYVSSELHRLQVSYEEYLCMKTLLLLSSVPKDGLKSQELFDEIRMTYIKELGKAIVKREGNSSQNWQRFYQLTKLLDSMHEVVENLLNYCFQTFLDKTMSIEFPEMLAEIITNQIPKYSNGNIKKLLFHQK

[2] = target: Glucocorticoid receptor (Homo sapiens) (UniProt P04150); test: GR-EFC Redistribution (AID 451; calls by dose curve; note: potency is the fitted concentration of half-maximal effect); conditions: CHO-K1 GR-EFC translocation, beta-gal luminescence, 2 h
Procedure, shortened: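 CHO-K1 cells stably expressing nuclear-localized β-gal enzyme acceptor and GR fused C-terminally to the enzyme donor fragment; ligand-driven nuclear translocation restores β-gal by complementation. Compounds titrated up to 46 uM final, 2 h at 37 °C; luminescence read.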

[3] = target: Mitogen-activated protein kinase 10 (Mus musculus) (UniProt Q61831); test: JNK3 AlphaScreen Assay (AID 530; active = well fitted curve in either direction with a large enough effect, not every such curve was filed as active;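 note: kinase came from lysate of stimulated human HepG2 cells; signal reports phosphorylation of biotinylated GST-cJun 1-79 at Ser73 with 10 µM ATP; series mostly up to about 57 µM; % is set by controls: 0 for no effect and ±100 for the full control effect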)
Procedure, shortened: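 Phosphorylation of biotinylated GST-cJun(1-79) at Ser73 is measured by AlphaScreen proximity luminescence. Enzyme is JNK3 in HepG2 lysates activated with interleukin-1beta and tumor necrosis factor alpha; ATP is 10 uM final.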

[4] = target: Guanine nucleotide-binding protein G(i) subunit alpha-1 (Homo sapiens) (UniProt P63096); test: qHTS Assay for Inhibitors of RGS12 GoLoco Motif Activity (Green Fluorophore) (AID 879);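 note: 0% = labeled peptide with Gαi1 and full inhibition = labeled peptide alone without protein; negative values mean loss of peptide binding seen as reduced polarization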
Sequence of Guanine nucleotide-binding protein G(i) subunit alpha-1 (Homo sapiens) (P63096 whole entry, looked up): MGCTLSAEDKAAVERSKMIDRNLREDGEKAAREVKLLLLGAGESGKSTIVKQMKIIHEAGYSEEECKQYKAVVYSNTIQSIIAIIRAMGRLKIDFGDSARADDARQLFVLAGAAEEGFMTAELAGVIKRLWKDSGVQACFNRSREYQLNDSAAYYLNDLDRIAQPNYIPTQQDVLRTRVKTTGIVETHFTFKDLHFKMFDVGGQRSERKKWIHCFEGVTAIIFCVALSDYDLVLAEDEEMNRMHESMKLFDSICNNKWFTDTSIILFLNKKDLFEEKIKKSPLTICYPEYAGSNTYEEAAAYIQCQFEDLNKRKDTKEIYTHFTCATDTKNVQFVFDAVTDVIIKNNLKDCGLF
Procedure, shortened: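 A drop in FITC polarization marked displacement of the FITC-tagged RGS12 GoLoco peptide (10 nM) from Gαi1 (50 nM). Compounds were incubated 10 min at room temperature in Tris pH 7.5 buffer containing 150 mM NaCl, 0.1 mM GDP and 0.05% NP40; unlabeled peptide titration served as control.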

[5] = qHTS Assay for Identification of Small Molecule Antagonists for Thrombopoietin (TPO) Signaling Pathway (AID 918); conditions: TPO-dependent cell signaling reporter, antagonist mode; note: potency is the fitted concentration of half-maximal effect; nearly all actives have a fitted effect of over 60% in size
Procedure, shortened: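 Inhibitors of TPO signaling are sought by stimulating IL-3-starved murine Ba/F3 cells (human TPO receptor, Glycoprotein IIb-driven luciferase) with TPO at its EC50 of 26 pM alongside compound. After 24 hrs at 37 C, reporter luminescence is measured.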

[6] = target: Muscarinic acetylcholine receptor M1 (Rattus norvegicus) (UniProt P08482); test: qHTS Assay for Antagonists of Acetylcholine Muscarinic M1 Receptor: Kinetic Measurement of Intracellular Calcium Response (AID 943);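 note: Fluo-4 calcium signal as peak divided by basal fluorescence over 4 min; series mostly up to about 35 µM; nearly all actives have a fitted effect of over 75% in size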
Sequence of Muscarinic acetylcholine receptor M1 (Rattus norvegicus) (P08482 whole entry, looked up): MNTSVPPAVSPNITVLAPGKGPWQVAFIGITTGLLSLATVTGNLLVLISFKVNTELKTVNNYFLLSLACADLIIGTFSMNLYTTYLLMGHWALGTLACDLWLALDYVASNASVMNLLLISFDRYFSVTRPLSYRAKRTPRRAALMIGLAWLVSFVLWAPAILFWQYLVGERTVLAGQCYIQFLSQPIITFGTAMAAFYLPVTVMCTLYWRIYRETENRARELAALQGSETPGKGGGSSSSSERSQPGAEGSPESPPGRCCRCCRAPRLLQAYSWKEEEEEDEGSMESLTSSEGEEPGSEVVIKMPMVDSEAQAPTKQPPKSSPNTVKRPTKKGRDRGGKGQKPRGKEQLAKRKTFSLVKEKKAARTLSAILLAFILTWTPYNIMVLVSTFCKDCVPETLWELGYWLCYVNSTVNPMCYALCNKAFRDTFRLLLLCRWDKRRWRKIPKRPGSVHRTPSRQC
Procedure, shortened: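 Antagonism is measured as inhibition of the carbachol-evoked calcium rise in CHO cells transfected with rat M1. Cells are dye-loaded, exposed to compound for 10 min, then stimulated with 100 nM carbachol (EC80).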

[7] = target: Pyruvate kinase (Leishmania mexicana) (UniProt Q27686); test: qHTS Validation Assay for Inhibitors of Leishmania Mexicana Pyruvate Kinase (AID 945);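 note: 0% = DMSO only neutral control wells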
Sequence of Pyruvate kinase (Leishmania mexicana) (Q27686 2-499 E452W): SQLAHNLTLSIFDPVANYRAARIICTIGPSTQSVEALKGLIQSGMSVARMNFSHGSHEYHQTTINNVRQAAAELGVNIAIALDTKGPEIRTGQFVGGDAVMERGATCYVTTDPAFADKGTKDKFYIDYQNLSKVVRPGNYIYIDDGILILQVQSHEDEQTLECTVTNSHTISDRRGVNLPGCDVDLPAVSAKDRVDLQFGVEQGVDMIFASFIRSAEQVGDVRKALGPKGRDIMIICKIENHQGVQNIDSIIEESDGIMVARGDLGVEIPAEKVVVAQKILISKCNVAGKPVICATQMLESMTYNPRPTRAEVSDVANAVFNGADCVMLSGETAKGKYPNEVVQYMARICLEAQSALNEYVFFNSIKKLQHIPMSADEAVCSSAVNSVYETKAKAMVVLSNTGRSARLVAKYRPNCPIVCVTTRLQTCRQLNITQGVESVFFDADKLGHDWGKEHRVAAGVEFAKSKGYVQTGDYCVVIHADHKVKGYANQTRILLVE
Procedure, shortened: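 The enzyme is a highly purified E451W mutant of LmPYK used at 0.2 nM. It converts 0.5 mM PEP and 0.1 mM ADP over 1 h at room temperature; product ATP is quantified by luciferase luminescence relative to DMSO controls.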

[8] = target: Pyruvate kinase PKM (Homo sapiens) (UniProt P14618); test: qHTS Assay for Activators of Human Muscle Pyruvate Kinase (AID 954; active = well fitted curve in the direction sought with a large enough effect, not every such curve was filed as active;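 note: 0% = uninhibited enzyme and -100% = no enzyme or full thiadiazolimine inhibition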)
Sequence of Pyruvate kinase PKM (Homo sapiens) (P14618 whole entry, looked up): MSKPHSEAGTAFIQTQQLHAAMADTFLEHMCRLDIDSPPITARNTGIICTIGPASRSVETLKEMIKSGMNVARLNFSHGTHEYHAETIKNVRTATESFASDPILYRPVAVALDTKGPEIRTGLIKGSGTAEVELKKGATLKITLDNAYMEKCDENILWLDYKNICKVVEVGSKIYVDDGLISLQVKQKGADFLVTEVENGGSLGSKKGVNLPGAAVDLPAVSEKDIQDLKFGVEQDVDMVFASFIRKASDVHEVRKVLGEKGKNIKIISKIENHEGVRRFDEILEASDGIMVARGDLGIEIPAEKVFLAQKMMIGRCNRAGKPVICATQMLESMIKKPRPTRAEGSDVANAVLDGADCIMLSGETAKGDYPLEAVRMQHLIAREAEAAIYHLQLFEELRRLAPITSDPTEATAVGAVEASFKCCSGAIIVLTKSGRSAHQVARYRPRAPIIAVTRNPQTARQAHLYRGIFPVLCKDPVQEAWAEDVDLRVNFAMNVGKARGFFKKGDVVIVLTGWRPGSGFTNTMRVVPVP
Procedure, shortened: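 A coupled luminescent readout tracked ATP made from ADP by purified PKM2. Final conditions included 0.1 nM enzyme, PEP and ADP at 0.5 and 0.1 mM, pH 7.2 imidazole buffer with BSA, and a one-hour room-temperature reaction.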

[9] = target: Alpha-galactosidase (Coffea arabica) (UniProt Q42656); test: Counterscreen for Glucocerebrosidase Inhibitors: qHTS Assay for Coffee Bean alpha-Galactosidase at pH 4.5 (AID 957);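 note: series mostly up to about 77 µM; plate controls were enzyme alone for no effect and no enzyme for full effect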
Sequence of Alpha-galactosidase (Coffea arabica) (Q42656 whole entry, looked up): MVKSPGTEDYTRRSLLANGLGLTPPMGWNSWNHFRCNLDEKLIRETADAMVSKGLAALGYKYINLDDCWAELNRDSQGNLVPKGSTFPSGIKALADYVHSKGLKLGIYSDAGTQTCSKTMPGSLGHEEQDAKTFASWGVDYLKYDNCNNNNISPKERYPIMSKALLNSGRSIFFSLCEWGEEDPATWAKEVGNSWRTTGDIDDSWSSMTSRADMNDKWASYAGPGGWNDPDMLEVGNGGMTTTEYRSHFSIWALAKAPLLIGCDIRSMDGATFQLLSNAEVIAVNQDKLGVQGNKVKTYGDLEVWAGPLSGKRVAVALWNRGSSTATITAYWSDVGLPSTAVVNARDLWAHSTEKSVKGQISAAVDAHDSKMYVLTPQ
Procedure, shortened: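 Enzyme is added first (2 nM final), then compounds titrated from 0.7 nM to 77 uM, then 80 uM 4-methylumbelliferyl alpha-D-galactopyranoside; after 20 min at room temperature a pH 10 NaOH/glycine stop precedes fluorescence reading at 365/440 nm.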

[10] = target: Alpha-galactosidase A (Homo sapiens) (UniProt P06280); test: Counterscreen for Glucocerebrosidase Inhibitors: qHTS Assay for Human alpha-Galactosidase at pH 4.5 (AID 992); note: 0% is about no effect
Sequence of Alpha-galactosidase A (Homo sapiens) (P06280 whole entry, looked up): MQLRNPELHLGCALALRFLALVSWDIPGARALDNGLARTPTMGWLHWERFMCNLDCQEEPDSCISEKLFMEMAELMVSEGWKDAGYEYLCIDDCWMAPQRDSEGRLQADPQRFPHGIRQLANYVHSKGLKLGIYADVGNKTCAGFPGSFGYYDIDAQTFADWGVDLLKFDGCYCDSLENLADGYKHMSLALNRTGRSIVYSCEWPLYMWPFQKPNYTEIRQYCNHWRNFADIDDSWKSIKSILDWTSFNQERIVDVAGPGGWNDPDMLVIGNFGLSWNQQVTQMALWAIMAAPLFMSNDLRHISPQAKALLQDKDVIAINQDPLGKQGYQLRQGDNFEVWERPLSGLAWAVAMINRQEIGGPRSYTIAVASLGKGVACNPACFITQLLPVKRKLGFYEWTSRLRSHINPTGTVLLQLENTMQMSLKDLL
Procedure, shortened: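 Citrate buffer pH 4.5, Tween-20 0.005%. Enzyme 2 nM, substrate 80 uM, 20 min RT. Stop pH 10. Fluorescence Ex 365/Em 440. AC50 by Hill fit.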

[11] = target: alpha-glucosidase (Oryza sativa, rice) (UniProt Q653V4); test: Counterscreen for Glucocerebrosidase Inhibitors: qHTS Assay for Rice alpha-Glucosidase at pH 5.0 (AID 997);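 note: 0% = full activity with enzyme and -100% = basal without enzyme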
Procedure, shortened: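 Endpoint fluorogenic assay at pH 5.0: compounds (0.7 nM to 77 uM) titrated against 4 nM rice enzyme and 400 uM 4-MU-alpha-glucoside for 20 min at room temperature; NaOH/glycine stop, read ex 365/em 440 nm, Hill-fitted AC50.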

[12] = target: Alpha-galactosidase (Coffea arabica) (UniProt Q42656); test: Counterscreen for Glucocerebrosidase Inhibitors: qHTS Assay for Coffee Bean alpha-Galactosidase at pH 5.9 (AID 998);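 note: plate controls were uninhibited enzyme for no effect and no-enzyme basal signal for full effect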
Procedure, shortened: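 In 50 mM citric acid pH 5.9 with 0.005% Tween-20, coffee bean enzyme hydrolyses 80 uM 4-MU alpha-D-galactopyranoside over 20 min at RT. Activity is normalized to controls; AC50 comes from Hill-modelled concentration-response data.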

[13] = target: DNA dC->dU-editing enzyme APOBEC-3G (Homo sapiens) (UniProt Q9HC16); test: qHTS for inhibitors of Vif-A3G interactions: Validation (AID 588379); note: 0% is about no effect
Sequence of DNA dC->dU-editing enzyme APOBEC-3G (Homo sapiens) (Q9HC16 whole entry, looked up): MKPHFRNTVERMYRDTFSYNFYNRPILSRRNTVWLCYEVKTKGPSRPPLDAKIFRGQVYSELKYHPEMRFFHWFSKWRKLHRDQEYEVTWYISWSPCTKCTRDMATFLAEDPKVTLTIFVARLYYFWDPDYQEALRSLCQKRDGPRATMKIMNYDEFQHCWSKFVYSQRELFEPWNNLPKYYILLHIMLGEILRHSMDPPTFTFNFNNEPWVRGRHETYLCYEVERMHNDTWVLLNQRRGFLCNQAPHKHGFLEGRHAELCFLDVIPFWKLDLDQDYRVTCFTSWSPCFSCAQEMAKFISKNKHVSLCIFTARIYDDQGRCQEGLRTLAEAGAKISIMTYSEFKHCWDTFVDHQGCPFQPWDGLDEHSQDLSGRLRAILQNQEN
Procedure, shortened: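 Yellow fluorescence (Ex 488, Em 500-530) of Vif-coexpressing HeLa A3G-eYFP cells, scanned by Acumen cytometer, reports blocked A3G degradation. Cells plated at 700/well overnight at 37 deg C before compound addition, then a further overnight compound incubation at 37 deg C.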

[14] = system: Zika virus NS2B-NS3 protease; test: Primary screen GU AMC qHTS for Zika virus inhibitors (AID 1347154);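 note: 0% = no-inhibitor control and -100% = no-enzyme control; nearly all actives have a fitted effect of over 70% in size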
Procedure, shortened: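 Unlinked Zika NS2B hydrophilic domain/NS3 protease domain noncovalent complex (25 nM final) in 10 mM Tris-HCl pH 8.0, 0.01% Tween 20, with AMC peptide substrate. Fluorescence (ex 340, em 450 nm) change over 15 min, room temperature; percent inhibition fitted to 4-parameter Hill equation.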

[15] = Confirmatory qHTS for small molecule stabilizers of the endoplasmic reticulum resident proteome: Secreted ER Calcium Modulated Protein (SERCaMP) assay (AID 1508628); note: series mostly up to about 76 µM; % is set by controls: 0 for no effect and ±100 for the full control effect; nearly all actives have a fitted effect of over 40% in size
Procedure, shortened: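 Reporter secretion upon ER calcium depletion (100 nM thapsigargin, 4 h, 37C) is measured as medium luminescence with coelenterazine, after 16 h compound pretreatment of SH-SY5Y-GLuc-SERCaMP cells; primary at three concentrations up to 38.3 uM, follow-up at 11 (up to 76.6 uM).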

[16] = Cell Viability qHTS for small molecule stabilizers of the endoplasmic reticulum resident proteome (AID 1508629); conditions: cell viability counter-screen, 100 nM thapsigargin for final 4 h;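 note: potency is the fitted concentration of half-maximal effect; compound exposure about 46 h in total before the viability read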
[17] = Primary qHTS for small molecule stabilizers of the endoplasmic reticulum resident proteome: Secreted ER Calcium Modulated Protein (SERCaMP) assay (AID 1508630); note: % is set by controls: 0 for no effect and ±100 for the full control effect
Procedure, shortened: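 The SH-SY5Y reporter protocol was run at 3 concentrations up to 38.3 uM (primary) or 11 concentrations (follow-up): 16 h compound, 100 nM thapsigargin for 4 h, then extracellular luciferase luminescence.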

[18] = target: Ubiquitin carboxyl-terminal hydrolase 1 (Homo sapiens) (UniProt O94782); test: Inhibitors of USP1/UAF1: Pilot qHTS (AID 504865);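 note: rhodamine fluorescence freed from ubiquitin-rhodamine substrate followed over time; top concentration of the series differs between compounds; % is set by controls: 0 for no effect and ±100 for the full control effect; nearly all actives have a fitted effect of over 35% in size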
Sequence of Ubiquitin carboxyl-terminal hydrolase 1 (Homo sapiens) (O94782 whole entry, looked up): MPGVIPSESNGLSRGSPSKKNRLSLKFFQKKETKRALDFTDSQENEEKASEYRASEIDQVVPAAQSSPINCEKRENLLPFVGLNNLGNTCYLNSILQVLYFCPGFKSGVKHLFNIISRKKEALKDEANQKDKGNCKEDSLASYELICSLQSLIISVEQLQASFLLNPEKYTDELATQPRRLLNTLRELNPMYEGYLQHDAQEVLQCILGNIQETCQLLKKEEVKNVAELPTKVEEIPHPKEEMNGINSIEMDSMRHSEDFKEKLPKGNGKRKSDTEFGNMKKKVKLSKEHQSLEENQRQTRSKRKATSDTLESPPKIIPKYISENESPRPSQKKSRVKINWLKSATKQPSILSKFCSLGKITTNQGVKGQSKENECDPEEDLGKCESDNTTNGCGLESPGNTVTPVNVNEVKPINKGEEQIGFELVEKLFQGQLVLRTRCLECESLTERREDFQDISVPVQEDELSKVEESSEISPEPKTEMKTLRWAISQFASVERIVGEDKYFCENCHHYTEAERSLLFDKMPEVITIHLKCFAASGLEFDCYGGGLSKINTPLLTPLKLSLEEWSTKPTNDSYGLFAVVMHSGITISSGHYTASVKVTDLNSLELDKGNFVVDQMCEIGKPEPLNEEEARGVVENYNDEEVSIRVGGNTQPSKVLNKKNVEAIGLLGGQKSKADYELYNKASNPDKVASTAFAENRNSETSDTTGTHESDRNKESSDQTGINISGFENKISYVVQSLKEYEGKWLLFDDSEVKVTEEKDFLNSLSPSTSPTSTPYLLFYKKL
Procedure, shortened: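 USP1/UAF1 complex at 1 nM preincubated 15 min at room temperature with compound, then Ub-Rho substrate added at 150 nM final. Fluorescence (480/540 nm) read kinetically in 50 mM HEPES pH 7.8, 0.5 mM EDTA, 1 mM TCEP, 0.1 mg/ml BSA, 0.01% Tween-20.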

[19] = Counterscreen qHTS for small molecule stabilizers of the endoplasmic reticulum resident proteome: GLuc-NoTag assay (AID 1508627);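 note: series mostly up to about 76 µM; 0% = thapsigargin alone and -100% = DMSO vehicle control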
Procedure, shortened: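 Secreted GLuc lacking the SERCaMP modification is measured in SH-SY5Y cells exposed to compound for 19 h and then to thapsigargin (100 nM, 4 h) to deplete ER calcium; hits retested at 11 concentrations, up to 76.6 uM.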

CNc1ccc2oc(C[C@H]3O[C@]4(CC[C@H]3C)O[C@H]([C@H](C)C(=O)c3ccc[nH]3)[C@H](C)C[C@H]4C)nc2c1C(=O)O
active: Potency [5] 3.16 µM | Potency [16] 8.91 µM
inactive: Potency [1] > 46 µM | Potency [2] > 46 µM | outcome [3] | outcome [4] | Potency [6] | outcome [7] | outcome [8] | outcome [9] | outcome [10] | outcome [11] | outcome [12] | Potency [13] | Potency [14] | Potency [15] | Potency [17]

CN1CC[C@@H]2CN3CCc4cccc(c43)[C@H]2C1
inactive: Potency [1] > 46 µM | Potency [2] > 46 µM | outcome [3] | Potency [18] | Potency [13] | Potency [14] | Potency [19]

CCCCCCCCCCCCCCCCOC[C@@H](COP(=O)([O-])OCC[N+](C)(C)C)OC(C)=O
inactive: activity change, negative = inhibition [14] 5.71% [at 6.83 µM] | activity change, negative = inhibition [17] -29.1% [at 3.88 µM]

CCN1C[C@]2(COC)CC[C@H](OC)[C@@]34C5C[C@@H]6[C@@H](OC)C[C@@]7(OCO[C@@]7([C@@H](O)C23)[C@@H]14)C5[C@H]6OC (stereo not given in full)
inactive: Potency [14] | Potency [17]

CC(C)(C)NC[C@H](O)COc1cccc2[nH]c(C#N)cc12
inactive: Potency [14] | Potency [17]
